According to the supplement of paper PMC12067093, “Discovery and optimisation of a covalent ligand for TRIM25 and its application to targeted protein ubiquitination” (Chemical Science, 2025):
The full data set covers some 21,000 targets. This sample favours those with the largest changes.

Compound: CC1Cc2ccccc2N1C(=O)C1CCCN(C1)C(=O)CCl (mixture of isomers) [TRIM25 ligand 11 (diastereomer mixture)]
Assay: probe-labelled cysteine peptide fold change vs DMSO (competition) (log2 fold change); higher = less target engagement (more negative = stronger competition)
Conditions: THP-1, incubation time: 4 h
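Also: competitive chemoproteomic profiling in live THP-1 cells with an iodoacetamide desthiobiotin (IA-DTB) probe, comparing probe-labelled peptide intensities in compound-treated cells against DMSO-treated controls.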

Chain of UniProt Q9Y6K5 (Q9Y6K5 whole entry, looked up): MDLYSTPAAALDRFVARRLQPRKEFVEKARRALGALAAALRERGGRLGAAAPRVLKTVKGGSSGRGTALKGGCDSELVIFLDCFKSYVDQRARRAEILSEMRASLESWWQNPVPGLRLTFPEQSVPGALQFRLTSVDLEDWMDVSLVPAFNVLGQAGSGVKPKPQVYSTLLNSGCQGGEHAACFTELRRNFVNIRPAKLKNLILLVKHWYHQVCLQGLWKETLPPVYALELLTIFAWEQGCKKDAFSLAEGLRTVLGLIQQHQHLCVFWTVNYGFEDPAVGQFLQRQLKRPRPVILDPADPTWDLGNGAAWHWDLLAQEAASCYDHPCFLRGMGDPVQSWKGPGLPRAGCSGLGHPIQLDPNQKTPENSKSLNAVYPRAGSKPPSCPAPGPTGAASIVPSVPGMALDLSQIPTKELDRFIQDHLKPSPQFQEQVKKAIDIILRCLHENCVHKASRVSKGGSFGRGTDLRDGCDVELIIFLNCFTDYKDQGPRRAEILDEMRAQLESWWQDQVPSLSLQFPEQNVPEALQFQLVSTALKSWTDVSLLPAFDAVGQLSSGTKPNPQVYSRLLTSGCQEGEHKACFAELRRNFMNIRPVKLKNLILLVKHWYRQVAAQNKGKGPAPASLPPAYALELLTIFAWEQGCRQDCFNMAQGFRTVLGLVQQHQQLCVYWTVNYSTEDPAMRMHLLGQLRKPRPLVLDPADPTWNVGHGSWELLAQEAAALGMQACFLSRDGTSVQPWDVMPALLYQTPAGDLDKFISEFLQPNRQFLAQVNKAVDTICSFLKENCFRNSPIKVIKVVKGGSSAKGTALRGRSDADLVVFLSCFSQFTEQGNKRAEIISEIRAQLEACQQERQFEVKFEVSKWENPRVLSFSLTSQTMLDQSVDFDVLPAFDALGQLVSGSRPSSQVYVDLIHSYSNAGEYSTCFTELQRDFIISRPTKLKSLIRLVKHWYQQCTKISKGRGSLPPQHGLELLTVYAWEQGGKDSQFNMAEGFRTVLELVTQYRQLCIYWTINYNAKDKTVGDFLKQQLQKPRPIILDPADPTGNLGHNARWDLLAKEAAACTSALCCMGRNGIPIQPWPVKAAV
Chain of UniProt P21359 (P21359 whole entry, looked up): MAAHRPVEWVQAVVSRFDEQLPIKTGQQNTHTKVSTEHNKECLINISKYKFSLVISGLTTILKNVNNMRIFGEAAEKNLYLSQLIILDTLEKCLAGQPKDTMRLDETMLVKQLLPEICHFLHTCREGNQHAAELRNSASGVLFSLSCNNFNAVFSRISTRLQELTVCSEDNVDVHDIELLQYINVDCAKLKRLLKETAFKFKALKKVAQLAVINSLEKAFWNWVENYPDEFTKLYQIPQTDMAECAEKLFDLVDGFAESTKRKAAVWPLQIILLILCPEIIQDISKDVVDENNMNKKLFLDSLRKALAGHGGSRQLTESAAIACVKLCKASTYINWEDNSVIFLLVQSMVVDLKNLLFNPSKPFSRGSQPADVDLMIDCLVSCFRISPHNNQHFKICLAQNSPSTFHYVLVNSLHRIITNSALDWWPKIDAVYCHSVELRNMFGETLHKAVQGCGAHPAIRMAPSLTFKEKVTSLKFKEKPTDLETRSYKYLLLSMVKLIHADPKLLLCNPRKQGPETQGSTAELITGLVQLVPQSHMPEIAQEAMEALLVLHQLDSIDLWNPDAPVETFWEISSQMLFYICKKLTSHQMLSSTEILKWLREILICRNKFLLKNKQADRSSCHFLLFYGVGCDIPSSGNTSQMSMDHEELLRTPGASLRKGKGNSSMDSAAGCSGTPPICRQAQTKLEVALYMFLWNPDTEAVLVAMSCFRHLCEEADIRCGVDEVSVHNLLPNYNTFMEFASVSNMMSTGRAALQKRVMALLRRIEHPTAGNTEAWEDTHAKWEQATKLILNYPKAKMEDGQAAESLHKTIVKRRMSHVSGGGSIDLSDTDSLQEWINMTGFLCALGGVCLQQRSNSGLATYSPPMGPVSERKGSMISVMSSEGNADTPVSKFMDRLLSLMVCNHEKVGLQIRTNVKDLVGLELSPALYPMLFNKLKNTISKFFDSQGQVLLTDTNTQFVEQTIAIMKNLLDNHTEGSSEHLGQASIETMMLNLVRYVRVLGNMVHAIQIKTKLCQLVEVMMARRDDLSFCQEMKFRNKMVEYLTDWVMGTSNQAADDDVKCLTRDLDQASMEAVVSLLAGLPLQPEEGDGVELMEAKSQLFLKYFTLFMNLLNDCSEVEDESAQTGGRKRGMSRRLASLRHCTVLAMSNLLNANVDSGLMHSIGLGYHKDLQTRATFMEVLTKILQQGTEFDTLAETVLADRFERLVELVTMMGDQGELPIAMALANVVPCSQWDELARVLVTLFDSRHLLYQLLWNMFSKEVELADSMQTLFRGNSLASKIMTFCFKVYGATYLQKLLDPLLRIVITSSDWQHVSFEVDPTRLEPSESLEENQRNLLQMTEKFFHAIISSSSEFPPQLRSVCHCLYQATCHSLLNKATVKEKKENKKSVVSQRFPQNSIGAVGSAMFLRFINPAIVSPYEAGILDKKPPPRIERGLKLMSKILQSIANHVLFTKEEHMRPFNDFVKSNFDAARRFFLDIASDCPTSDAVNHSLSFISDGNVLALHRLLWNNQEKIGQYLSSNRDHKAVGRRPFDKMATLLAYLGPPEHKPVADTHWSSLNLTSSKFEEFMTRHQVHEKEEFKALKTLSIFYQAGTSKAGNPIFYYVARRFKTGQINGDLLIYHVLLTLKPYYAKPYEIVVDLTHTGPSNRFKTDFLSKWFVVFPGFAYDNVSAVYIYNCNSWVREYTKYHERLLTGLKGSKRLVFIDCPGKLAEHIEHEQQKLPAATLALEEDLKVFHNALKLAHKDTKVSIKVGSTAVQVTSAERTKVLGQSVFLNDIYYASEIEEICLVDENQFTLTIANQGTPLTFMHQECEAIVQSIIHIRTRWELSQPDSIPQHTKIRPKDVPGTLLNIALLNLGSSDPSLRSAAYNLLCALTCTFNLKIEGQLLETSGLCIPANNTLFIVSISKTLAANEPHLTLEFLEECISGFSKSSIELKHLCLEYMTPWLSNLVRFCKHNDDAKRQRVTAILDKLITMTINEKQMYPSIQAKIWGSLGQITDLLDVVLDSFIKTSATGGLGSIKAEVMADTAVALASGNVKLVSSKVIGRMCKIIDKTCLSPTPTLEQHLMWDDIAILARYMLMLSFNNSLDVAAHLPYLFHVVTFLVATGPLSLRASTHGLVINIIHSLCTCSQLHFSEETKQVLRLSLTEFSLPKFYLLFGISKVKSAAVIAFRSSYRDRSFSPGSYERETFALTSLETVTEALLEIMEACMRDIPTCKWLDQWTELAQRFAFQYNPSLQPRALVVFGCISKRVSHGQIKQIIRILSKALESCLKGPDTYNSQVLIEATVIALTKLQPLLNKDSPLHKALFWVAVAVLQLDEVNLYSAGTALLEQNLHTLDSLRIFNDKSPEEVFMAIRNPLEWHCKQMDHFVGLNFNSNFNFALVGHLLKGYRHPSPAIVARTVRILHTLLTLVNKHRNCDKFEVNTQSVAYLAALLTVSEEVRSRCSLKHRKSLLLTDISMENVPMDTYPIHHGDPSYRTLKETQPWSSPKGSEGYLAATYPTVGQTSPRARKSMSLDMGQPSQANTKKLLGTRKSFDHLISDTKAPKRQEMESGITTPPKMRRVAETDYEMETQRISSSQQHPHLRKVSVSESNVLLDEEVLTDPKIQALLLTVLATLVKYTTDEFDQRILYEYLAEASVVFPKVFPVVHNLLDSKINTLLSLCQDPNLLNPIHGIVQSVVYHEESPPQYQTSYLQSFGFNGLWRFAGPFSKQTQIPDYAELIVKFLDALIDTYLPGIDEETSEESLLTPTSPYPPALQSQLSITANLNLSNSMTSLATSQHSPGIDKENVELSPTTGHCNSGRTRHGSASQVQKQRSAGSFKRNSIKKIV
Chain of UniProt Q13438 (Q13438 whole entry, looked up): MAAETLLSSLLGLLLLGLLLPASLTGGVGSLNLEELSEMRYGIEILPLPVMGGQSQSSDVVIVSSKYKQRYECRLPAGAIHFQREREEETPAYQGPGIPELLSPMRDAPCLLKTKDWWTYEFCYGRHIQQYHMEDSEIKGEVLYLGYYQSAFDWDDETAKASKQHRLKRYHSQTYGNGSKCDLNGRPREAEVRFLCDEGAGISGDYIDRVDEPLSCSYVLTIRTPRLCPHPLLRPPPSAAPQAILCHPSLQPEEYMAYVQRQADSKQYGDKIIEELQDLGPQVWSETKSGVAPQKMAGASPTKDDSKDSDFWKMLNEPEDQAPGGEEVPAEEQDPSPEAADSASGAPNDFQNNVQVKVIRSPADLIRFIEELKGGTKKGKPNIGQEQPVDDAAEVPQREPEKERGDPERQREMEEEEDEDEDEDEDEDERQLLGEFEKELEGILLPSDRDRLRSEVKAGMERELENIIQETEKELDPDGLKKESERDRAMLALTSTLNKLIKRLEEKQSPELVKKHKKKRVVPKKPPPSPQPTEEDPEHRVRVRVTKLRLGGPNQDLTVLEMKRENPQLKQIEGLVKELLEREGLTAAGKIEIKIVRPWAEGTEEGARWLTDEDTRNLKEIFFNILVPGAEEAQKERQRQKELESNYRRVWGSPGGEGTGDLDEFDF
Chain of UniProt Q5TFE4 (Q5TFE4 whole entry, looked up): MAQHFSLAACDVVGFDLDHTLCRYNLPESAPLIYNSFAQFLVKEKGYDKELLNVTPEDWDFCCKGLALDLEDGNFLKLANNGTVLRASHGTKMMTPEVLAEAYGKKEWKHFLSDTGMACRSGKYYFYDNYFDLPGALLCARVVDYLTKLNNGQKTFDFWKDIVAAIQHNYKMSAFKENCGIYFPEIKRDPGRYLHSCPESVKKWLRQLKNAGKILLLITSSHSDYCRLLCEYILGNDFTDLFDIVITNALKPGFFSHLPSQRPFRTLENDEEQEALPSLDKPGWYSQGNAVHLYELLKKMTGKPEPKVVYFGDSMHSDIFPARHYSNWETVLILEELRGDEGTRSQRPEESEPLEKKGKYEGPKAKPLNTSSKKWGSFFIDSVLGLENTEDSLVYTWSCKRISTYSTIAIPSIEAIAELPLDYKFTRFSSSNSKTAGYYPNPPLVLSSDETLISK

Row | Target | probe-labelled cysteine peptide fold change (10 µM) | probe-labelled cysteine peptide fold change (50 µM)
1 | NUP210_Q8TEM1_746_FVCAPPSR (UniProt Q8TEM1) | 0.0568 | 0.329
2 | P3H1_Q32P28_123_CLGPPAAHSLSEEMELEFR (UniProt Q32P28) | 0.411 | 0.646
3 | OAS3_Q9Y6K5_350_AGCSGLGHPIQLDPNQK (UniProt Q9Y6K5) | -0.0319 | -0.0671
4 | PDCD2L_Q9BRP1_191_LQDAVLGAAHPVPPGLPLFLPYYICVADEDDYRDFVNLDHAHSLLR (UniProt Q9BRP1) | -0.928 | 0.29
5 | NT5DC1_Q5TFE4_139_YYFYDNYFDLPGALLCAR (UniProt Q5TFE4) | 0.416 | 0.718
6 | NPTX1_Q15818_89_CESQSTLDPGAGEAR (UniProt Q15818) | -0.269 | 0.111
7 | NDUFV2_P19404_135+140_YHIQVCTTTPCMLR (UniProt P19404) | 0.0444 | -0.234
8 | NCOA7_Q8NI08_487_GALDLETCEK (UniProt Q8NI08) | -0.182 | -0.181
9 | PDPR_Q8NCN5_357_LVNCPETFTPDMR (UniProt Q8NCN5) | -0.0721 | 0.18
10 | NPM1_P06748_21_MEDSMDMDMSPLRPQNYLFGCELK (UniProt P06748) | -0.279 | -0.642
11 | NVL_O15381_431_FDREICLGIPDEASR (UniProt O15381) | -0.0502 | 0.0728
12 | NKRF_O15226_386_VFLQDHCLAEGYGTKK (UniProt O15226) | -0.274 | -0.153
13 | NSUN5_Q96P11_308_YHEVHYILLDPSCSGSGMPSR (UniProt Q96P11) | -0.725 | -0.0597
14 | OSGEP_Q9NPF4_160_IFGETIDIAVGNCLDR (UniProt Q9NPF4) | 0.0104 | -0.0314
15 | NOL6_Q9H6R4_256_LHPCPPPDFFRPCR (UniProt Q9H6R4) | 0.0181 | 0.0433
16 | PDS5A_Q29RF7_686_VLSFTHPTSFHSAETYESLLQCLR (UniProt Q29RF7) | -0.152 | -0.172
17 | ORC5_O43913_10_PHLENVVLCR (UniProt O43913) | -0.0683 | -0.0422
18 | OPLAH_O14841_1053_DIPLNQGCLAPVR (UniProt O14841) | -0.146 | 0.136
19 | PAICS_P22234_100_CGETAFIAPQCEMIPIEWVCR (UniProt P22234) | 0.00496 | 0.1
20 | OS9_Q13438_181_CDLNGRPR (UniProt Q13438) | 0.0235 | 0.139
21 | PATZ1_Q9HBE1_297_EAGILPCGLCGK (UniProt Q9HBE1) | 0.00899 | -0.0723
22 | NF1_P21359_1016_LCQLVEVMMAR (UniProt P21359) | 0.0549 | 0.181
23 | NDUFB10_O96000_119_EGQNYQQNCIK (UniProt O96000) | -0.0835 | -0.0614
24 | PCDH17_O14917_335_DLGPNPIPAHCK (UniProt O14917) | 0.6 | 0.546
25 | P4HB_P07237_312_ILEFFGLKKEECPAVR (UniProt P07237) | -0.567 | -0.501
26 | NUP133_Q8WUM0_700+702_EVSQVDTICECLLEHEEQVLR (UniProt Q8WUM0) | 0.507 | 0.631
27 | PDCD4_Q53EL6_288_GTVDCVQAR (UniProt Q53EL6) | 0.164 | 0.233
